In PubChem BioAssay (EPA / NIEHS):
Inconclusive results are not listed. Active and inactive are the calls of the source. The calls were made as follows: active = hit-call score of the fitted dose curve at least 0.9, where 1 is the maximum; inconclusive = response in the unintended direction; inactive = score below 0.9.

Molecular target: Bile acid receptor (Homo sapiens) (UniProt Q96RI1)
Experiment: OT_FXR_FXRSRC1_1440: Odyssey Thera (OT) 24-hour HEK293T Protein-Complementation Assay for Farnesoid X receptor/SRC-1 Co-activator (AID 2283384)
Method: OT_FXR_FXRSRC1_1440 is a cell-based assay that uses HEK293T, a human kidney cell line, with measurements taken at 24 hours after chemical dosing in a 384-well plate.OT_FXR_FXRSRC1_1440 is one of one assay component(s) measured or calculated from the OT_FXR_FXRSRC1_1440 assay. It is designed to make measurements of protein fragment complementation, a form of binding reporter, as detected with fluorescence intensity signals by Protein-fragment Complementation technology.Data from the assay component OT_FXR_FXRSRC1_1440 was analyzed into 1 assay endpoint. This assay endpoint, OT_FXR_FXRSRC1_1440, was analyzed in the positive analysis fitting direction relative to DMSO as the negative control and baseline of activity. Using a type of binding reporter, measures of receptor for gain-of-signal activity can be used to understand the binding at the pathway-level as they relate to the gene NR1H4. Furthermore, this assay endpoint can be referred to as a primary readout, because the performed assay has only produced 1 assay endpoint. To generalize the intended target to other relatable targets, this assay endpoint is annotated to the nuclear receptor intended target family, where the subfamily is non-steroidal.
Protein-fragment complementation assay, or PCA, is a method for the identification and quantification of protein-protein interactions. In the PCA, the proteins of interest ("bait" and "prey") are each covalently linked to fragments of a third protein (e.g. DHFR, which acts as a "reporter"). Interaction between the bait and the prey proteins brings the fragments of the reporter protein in close proximity to allow them to form a functional reporter protein whose activity can be measured.

Sequence of Bile acid receptor (Homo sapiens) (Q96RI1 whole entry, looked up): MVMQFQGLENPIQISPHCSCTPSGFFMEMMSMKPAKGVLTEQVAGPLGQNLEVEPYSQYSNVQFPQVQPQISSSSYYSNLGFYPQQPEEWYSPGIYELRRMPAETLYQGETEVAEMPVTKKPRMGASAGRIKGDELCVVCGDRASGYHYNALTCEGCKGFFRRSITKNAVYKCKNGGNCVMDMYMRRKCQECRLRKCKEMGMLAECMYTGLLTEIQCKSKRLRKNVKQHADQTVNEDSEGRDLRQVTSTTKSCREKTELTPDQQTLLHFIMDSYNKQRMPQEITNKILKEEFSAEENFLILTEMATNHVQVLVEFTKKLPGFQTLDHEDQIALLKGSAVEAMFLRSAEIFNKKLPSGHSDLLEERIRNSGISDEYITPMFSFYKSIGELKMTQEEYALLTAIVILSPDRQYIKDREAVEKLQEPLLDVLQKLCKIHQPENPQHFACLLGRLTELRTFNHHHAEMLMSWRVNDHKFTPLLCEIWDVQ

Row | Compound | AC50 | outcome
1 | O=C1OC2(c3ccc(O)cc3Oc3cc(O)ccc32)c2ccccc21 | 11.4 µM (active) | 
2 | CCCCCC(=O)O[C@]1(C(C)=O)CC[C@H]2[C@@H]3CCC4=CC(=O)CC[C@]4(C)[C@H]3CC[C@@]21C | 11.6 µM (active) | 
3 | CC1COC(=O)O1 (stereo unspecified) |  | inactive
4 | CCC(C)(C)C1CCC(OC)CC1 (stereo unspecified) |  | inactive
5 | CC12CCC(C1)C(C)(C)C2O (stereo unspecified) |  | inactive
6 | c1ccc(Cc2ccccc2)cc1 |  | inactive
7 | CCCCC/C=C\C=C\C(=O)OCC | 81 µM (active) | 
8 | CCCc1ccc(O)cc1 |  | inactive
9 | CCC(C)(CCCC(C)C)OC(C)=O (stereo unspecified) |  | inactive
10 | CC1=CCC(C(C)(C)O)CC1 (stereo unspecified) |  | inactive
11 | CCCCCCCCOS(=O)(=O)O |  | inactive
12 | COc1ccc2[nH]cc(CCNC(C)=O)c2c1 |  | inactive
13 | CCC(=O)OC(C)(C)C1CC=C(C)CC1 (stereo unspecified) |  | inactive
14 | NC(=O)c1cccnc1 |  | inactive
15 | CCc1cccc(O)c1 |  | inactive
16 | CCOCC(C)O (stereo unspecified) |  | inactive
17 | CC(=O)C1C(=O)C=C(C)OC1=O (stereo unspecified) |  | inactive
18 | CC(=O)CC(=O)N(C)C |  | inactive
19 | CC(=O)c1ccc2ccccc2c1 |  | inactive
20 | OC[C@H]1O[C@@H](O[C@H]2[C@H](O)[C@@H](O)[C@H](O)O[C@@H]2CO)[C@H](O)[C@@H](O)[C@H]1O |  | inactive
21 | CC(=O)C1=C(C)[C@@H]2C[C@@]3(C1)[C@H](C)CC[C@H]3C2(C)C |  | inactive
